Among all 5,500 compounds or so, about 2,000 (36%) were called active. About 18% were inconclusive and are not listed. The list shows a part of the results. Values without a mark were called inactive. Cut-off read from the data, not from the text of the source: active = normalized growth mostly below about 0.91 (no sharp cut-off); inconclusive = no clear call, values can overlap the other calls; inactive = mostly above about 0.92.
Assay: chemical genetic growth profiling, strain panel (AID 1159580);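 note: tested at 20 µM; growth read once vehicle control cultures reached saturation at 30 °C; 1 = growth at the plate median or of vehicle wells; lower values mean less growth of the strain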
Conditions: growth OD
[1] = S. cerevisiae deletion strains, locus YAL013W, strain DEP1, active compounds read low
[2] = S. cerevisiae deletion strains, locus YBR229C, strain ROT2, active compounds read low
[3] = S. cerevisiae deletion strains, locus YDL101C, strain DUN1, active compounds read low
[4] = S. cerevisiae deletion strains, locus YDL134C, strain PPH21, active compounds read low
[5] = S. cerevisiae deletion strains, locus YDR150W, strain NUM1, active compounds read low
[6] = S. cerevisiae deletion strains, locus YEL061C, strain CIN8, active compounds read low
[7] = S. cerevisiae deletion strains, locus YGR078C, strain PAC10, active compounds read low
[8] = S. cerevisiae deletion strains, locus YHR030C, strain SLT2, active compounds read low
[9] = S. cerevisiae deletion strains, locus YHR087W, strain rtc3, active compounds read low
[10] = S. cerevisiae deletion strains, locus YJR043C, strain POL32, active compounds read low
[11] = S. cerevisiae deletion strains, locus YJR075W, strain HOC1, active compounds read low
[12] = S. cerevisiae deletion strains, locus YLR039C, strain RIC1, active compounds read low
[13] = S. cerevisiae deletion strains, locus YLR058C, strain SHM2 (second series), active compounds read low
[14] = S. cerevisiae deletion strains, locus YLR085C, strain ARP6, active compounds read low
[15] = S. cerevisiae deletion strains, locus YLR262C, strain YPT6, active compounds read low
[16] = S. cerevisiae deletion strains, locus YML094W, strain GIM5, active compounds read low
[17] = S. cerevisiae deletion strains, locus YMR219W, strain ESC1, active compounds read low
[18] = S. cerevisiae deletion strains, locus YMR263W, strain SAP30, active compounds read low
[19] = S. cerevisiae deletion strains, locus YNL153C, strain GIM3, active compounds read low
[20] = S. cerevisiae deletion strains, locus YNL298W, strain CLA4 (second series), active compounds read low
[21] = S. cerevisiae deletion strains, locus YNL322C, strain KRE1, active compounds read low
[22] = S. cerevisiae deletion strains, locus YNR030W, strain Alg12, active compounds read low
[23] = S. cerevisiae deletion strains, locus YOL006C, strain TOP1, active compounds read low
[24] = S. cerevisiae deletion strains, locus YPL055C, strain LGE1, active compounds read low
[25] = S. cerevisiae deletion strains, locus YPL241C, strain CIN2, active compounds read low
[26] = S. cerevisiae deletion strains, locus YPR135W, strain CTF4, active compounds read low

## Cc1ccc(C(=O)NNC(=O)c2ccncc2)c(C)c1
[1]
  normalized growth: 0.994
[2]
  normalized growth: 0.993
S. cerevisiae deletion strains, locus YCL061C, strain MRC1, active compounds read low
  normalized growth: 1.01
[3]
  normalized growth: 1.02
[4]
  normalized growth: 1
[5]
  normalized growth: 0.925
[6]
  normalized growth: 0.993
[7]
  normalized growth: 1
S. cerevisiae deletion strains, locus YGR229C, strain SMI1, active compounds read low
  normalized growth: 1.01
[8]
  normalized growth: 1.01
[9]
  normalized growth: 1
[10]
  normalized growth: 1.01
[11]
  normalized growth: 1.03
S. cerevisiae deletion strains, locus YKL190W, strain CNB1, active compounds read low
  normalized growth: 1.01
[12]
  normalized growth: 1.03
[13]
  normalized growth: 0.994
[14]
  normalized growth: 0.98
[15]
  normalized growth: 1.02
[16]
  normalized growth: 0.983
[17]
  normalized growth: 0.988
[18]
  normalized growth: 0.965
S. cerevisiae deletion strains, locus YMR307W, strain GAS1, active compounds read low
  normalized growth: 1.01
[19]
  normalized growth: 1.01
[20]
  normalized growth: 1.03
[21]
  normalized growth: 0.991
[22]
  normalized growth: 1.01
[23]
  normalized growth: 1.06
[24]
  normalized growth: 0.934
[25]
  normalized growth: 0.998
[26]
  normalized growth: 1.08
S. cerevisiae strains, strain wild type, active compounds read low
  normalized growth: 1.01

## COC(=O)Cc1nc(NC(=O)c2ccccc2)sc1C
[1]
  normalized growth: 1.02
[2]
  normalized growth: 1
[3]
  normalized growth: 0.972
[4]
  normalized growth: 1.01
[5]
  normalized growth: 0.994
[6]
  normalized growth: 1.02
[7]
  normalized growth: 0.999
[8]
  normalized growth: 0.977
[9]
  normalized growth: 0.98
[10]
  normalized growth: 1.01
[11]
  normalized growth: 1
[12]
  normalized growth: 1.02
[13]
  normalized growth: 1
[14]
  normalized growth: 0.889
[15]
  normalized growth: 1.12
[16]
  normalized growth: 0.948
[17]
  normalized growth: 0.994
[18]
  normalized growth: 1
[19]
  normalized growth: 1
[20]
  normalized growth: 1.02
[21]
  normalized growth: 1.01
[22]
  normalized growth: 0.983
[23]
  normalized growth: 0.976
[24]
  normalized growth: 0.927
[25]
  normalized growth: 0.944
[26]
  normalized growth: 1

## Cc1ccc(C(=O)Nc2ccc3ccccc3n2)cc1
S. cerevisiae deletion strains, locus YAR019C, strain CDC15, active compounds read low
  normalized growth: 0.956
S. cerevisiae deletion strains, locus YBL105C, strain PKC1, active compounds read low
  normalized growth: 0.954
S. cerevisiae deletion strains, locus YBR135W, strain CKS1, active compounds read low
  normalized growth: 0.958
S. cerevisiae deletion strains, locus YBR136W, strain MEC1, active compounds read low
  normalized growth: 0.965
S. cerevisiae deletion strains, locus YBR160W, strain CDC28, active compounds read low
  normalized growth: 0.95
S. cerevisiae deletion strains, locus YDL017W, strain CDC7, active compounds read low
  normalized growth: 0.964
S. cerevisiae deletion strains, locus YDL028C, strain MPS1, active compounds read low
  normalized growth: 0.964
[3]
  normalized growth: 0.96
S. cerevisiae deletion strains, locus YDL108W, strain KIN28, active compounds read low
  normalized growth: 0.963
S. cerevisiae deletion strains, locus YDL132W, strain cdc53, active compounds read low
  normalized growth: 0.96
S. cerevisiae deletion strains, locus YDL214C, strain PRR2, active compounds read low
  normalized growth: 0.92
S. cerevisiae deletion strains, locus YDR052C, strain DBF4, active compounds read low
  normalized growth: 0.976
S. cerevisiae deletion strains, locus YDR054C, strain cdc34, active compounds read low
  normalized growth: 0.94
S. cerevisiae deletion strains, locus YDR226W, strain ADK1, active compounds read low
  normalized growth: 0.956
S. cerevisiae deletion strains, locus YDR477W, strain SNF1, active compounds read low
  normalized growth: 0.937
S. cerevisiae deletion strains, locus YER123W, strain YCK3, active compounds read low
  normalized growth: 0.906
S. cerevisiae deletion strains, locus YER133W, strain GLC7, active compounds read low
  normalized growth: 0.929
S. cerevisiae deletion strains, locus YFL009W, strain cdc4, active compounds read low
  normalized growth: 0.954
S. cerevisiae deletion strains, locus YFL029C, strain CAK1, active compounds read low
  normalized growth: 0.956
S. cerevisiae deletion strains, locus YFR003C, strain YPI1, active compounds read low
  normalized growth: 0.961
S. cerevisiae deletion strains, locus YFR019W, strain FAB1, active compounds read low
  normalized growth: 0.983
S. cerevisiae deletion strains, locus YFR028C, strain CDC14, active compounds read low
  normalized growth: 0.944
S. cerevisiae deletion strains, locus YGR040W, strain KSS1, active compounds read low
  normalized growth: 0.925
S. cerevisiae deletion strains, locus YGR052W, strain FMP48, active compounds read low
  normalized growth: 0.99
S. cerevisiae deletion strains, locus YGR092W, strain DBF2, active compounds read low
  normalized growth: 0.892
[8]
  normalized growth: 0.938
S. cerevisiae deletion strains, locus YHR079C, strain IRE1, active compounds read low
  normalized growth: 0.933
S. cerevisiae deletion strains, locus YHR082C, strain KSP1, active compounds read low
  normalized growth: 0.994
S. cerevisiae deletion strains, locus YHR205W, strain SCH9, active compounds read low
  normalized growth: 0.954
S. cerevisiae deletion strains, locus YIL147C, strain SLN1, active compounds read low
  normalized growth: 0.963
S. cerevisiae deletion strains, locus YJL095W, strain BCK1, active compounds read low
  normalized growth: 0.952
S. cerevisiae deletion strains, locus YJL128C, strain PBS2, active compounds read low
  normalized growth: 0.954
S. cerevisiae deletion strains, locus YJL157C, strain FAR1, active compounds read low
  normalized growth: 0.917
S. cerevisiae deletion strains, locus YJR016C, strain ILV3, active compounds read low
  normalized growth: 0.946
S. cerevisiae deletion strains, locus YJR066W, strain TOR1 (second series), active compounds read low
  normalized growth: 0.918
S. cerevisiae deletion strains, locus YJR066W, strain TOR1, active compounds read low
  normalized growth: 0.978
S. cerevisiae deletion strains, locus YKL048C, strain ELM1, active compounds read low
  normalized growth: 0.948
S. cerevisiae deletion strains, locus YKL067W, strain YNK1, active compounds read low
  normalized growth: 0.93
S. cerevisiae deletion strains, locus YKL101W, strain HSL1, active compounds read low
  normalized growth: 0.95
S. cerevisiae deletion strains, locus YKL193C, strain SDS22, active compounds read low
  normalized growth: 0.957
S. cerevisiae deletion strains, locus YKL203C, strain TOR2, active compounds read low
  normalized growth: 0.986
S. cerevisiae deletion strains, locus YLR113W, strain HOG1, active compounds read low
  normalized growth: 0.857 (active)
S. cerevisiae deletion strains, locus YLR133W, strain CKI1, active compounds read low
  normalized growth: 0.944
S. cerevisiae deletion strains, locus YLR403W, strain SFP1, active compounds read low
  normalized growth: 0.934
S. cerevisiae deletion strains, locus YML070W, strain DAK1, active compounds read low
  normalized growth: 0.901
S. cerevisiae deletion strains, locus YMR001C, strain CDC5, active compounds read low
  normalized growth: 0.966
S. cerevisiae deletion strains, locus YMR205C, strain PFK2 (second series), active compounds read low
  normalized growth: 0.941
S. cerevisiae deletion strains, locus YMR277W, strain FCP1, active compounds read low
  normalized growth: 0.956
S. cerevisiae deletion strains, locus YNL006W, strain LST8, active compounds read low
  normalized growth: 0.966
S. cerevisiae deletion strains, locus YNL020C, strain ARK1, active compounds read low
  normalized growth: 0.947
S. cerevisiae deletion strains, locus YNL161W, strain CBK1, active compounds read low
  normalized growth: 0.944
S. cerevisiae deletion strains, locus YNL183C, strain NPR1, active compounds read low
  normalized growth: 0.959
S. cerevisiae deletion strains, locus YNL207W, strain RIO2, active compounds read low
  normalized growth: 0.964
S. cerevisiae deletion strains, locus YNL222W, strain SSU72, active compounds read low
  normalized growth: 0.95
S. cerevisiae deletion strains, locus YNL307C, strain MCK1 (second series), active compounds read low
  normalized growth: 0.93
S. cerevisiae deletion strains, locus YOL078W, strain AVO1, active compounds read low
  normalized growth: 0.958
S. cerevisiae deletion strains, locus YOL136C, strain PFK27, active compounds read low
  normalized growth: 0.92
S. cerevisiae deletion strains, locus YOR061W, strain CKA2, active compounds read low
  normalized growth: 0.964
S. cerevisiae deletion strains, locus YOR119C, strain RIO1, active compounds read low
  normalized growth: 1.01
S. cerevisiae deletion strains, locus YOR231W, strain MKK1, active compounds read low
  normalized growth: 0.921
S. cerevisiae deletion strains, locus YOR329C, strain SCD5, active compounds read low
  normalized growth: 0.962
S. cerevisiae deletion strains, locus YPL031C, strain PHO85, active compounds read low
  normalized growth: 0.948
S. cerevisiae deletion strains, locus YPL153C, strain RAD53, active compounds read low
  normalized growth: 0.928
S. cerevisiae deletion strains, locus YPL204W, strain HRR25, active compounds read low
  normalized growth: 0.937
S. cerevisiae deletion strains, locus YPL209C, strain IPL1, active compounds read low
  normalized growth: 0.949
S. cerevisiae deletion strains, locus YPL256C, strain CLN2, active compounds read low
  normalized growth: 0.876
S. cerevisiae deletion strains, locus YPR025C, strain CCL1, active compounds read low
  normalized growth: 0.959
S. cerevisiae deletion strains, locus YPR106W, strain ISR1, active compounds read low
  normalized growth: 0.949
S. cerevisiae deletion strains, locus YPR111W, strain DBF20, active compounds read low
  normalized growth: 0.945
S. cerevisiae deletion strains, strain NNK1, active compounds read low
  normalized growth: 0.956
S. cerevisiae deletion strains, strain TSCII, active compounds read low
  normalized growth: 0.957

— PubChem BioAssay AID1159580 (chemical genetic matrix, 2015)
